SMARCA2 act = SMARCA2 function activation, primary screen; activation, % at 9.1 µM; MG213 cells, MMTV-luciferase reporter, dexamethasone, overnight; 370,000 compounds, 1% hits; AID 652017; in the data active = activation above about 7.8%;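 also: 0% = vehicle wells and 100% = reference activator wells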
DAX1 inh-1 = inhibits human nuclear receptor DAX1; inhibition, % at 6.75 µM; HEK293 Gal4-DAX1 luciferase reporter, luminescence; P51843; 340,000 compounds, 0.99% hits;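 active = inhibition above the mean over all tested compounds plus 3 SD, cut at about 4.2% in these data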;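 also: 0% = DAX1-transfected cells with DMSO and 100% = empty-vector control cells with DMSO; inhibition shows as a rise in luminescence from relieved DAX1 repression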
DAX1 inh-2 = blocks DAX1 repression of SF-1 activated StAR promoter; HEK293T StAR-luciferase reporter, SF-1/DAX-1 repression relief; inhibition, % at 6.8 µM; 370,000 compounds, 1.1% hits; AID 652010;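 active = inhibition above the mean over all tested compounds plus 3 SD, cut at about 3.6% in these data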;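 also: 0% = DAX-1 cells with DMSO and 100% = cells lacking DAX-1 with DMSO; higher inhibition means more luminescence from relief of DAX-1 repression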
ssDAF12 agonist = activates DAF-12 receptor from parasite S. stercoralis | 370,000 compounds, 1% hits | AID 652126 | activation, % at 6.8 µM | HEK293 ssDAF-12/GRIP1 lit1-tk-luc reporter, luminescence; % of 3 µM dafachronic acid response;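 active = activation above the mean over all tested compounds plus 3 SD, cut at about 0.9% in these data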;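 also: 0% = DMSO-only wells and 100% = 3 µM delta7-dafachronic acid wells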
hcDAF-12 act = activators of H. contortus DAF-12 nuclear receptor. activation, % at 6.8 µM. HEK293 hcDAF-12 lit1-tk-luc reporter, luminescence; 0% DMSO, 100% Δ7-dafachronic acid. AID 652067. 370,000 compounds, 1.4% hits;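 active = activation above the mean of all tested compounds plus 3 SD, cut at about 5.5% in these data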;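 also: 100% = response to 3 µM Δ7-dafachronic acid high control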
hgDAF-12 ag = agonists of H. glycines DAF-12 nuclear receptor. HEK293 GAL4-hgDAF12 UAS-luciferase reporter, agonist luminescence; normalized to butyrate control. activation, % at 6.8 µM. 370,000 compounds, 1.8% hits. AID 687014;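 active = activation above a cutoff set at the mean of all screened compounds plus 3 SD, cut at about 10% in these data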;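 also: 0% = DMSO wells and 100% = sodium butyrate wells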
LXR ag = counter-screen for hcDAF-12 agonists: agonists of human LXR-beta; AID 743027; activation, % at 6.8 µM; HEK293 Gal4-LXR tk-luc reporter, luminescence, 24 h; normalized: DMSO 0%, positive control 100%; shares compounds with hcDAF-12 act; 3,400 tested, under 10 active;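 active = mean percent activation of the reporter above a cutoff set as the average over tested compounds plus their standard deviation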
Target sequence (P55055 whole entry, looked up, the tested form may be a part): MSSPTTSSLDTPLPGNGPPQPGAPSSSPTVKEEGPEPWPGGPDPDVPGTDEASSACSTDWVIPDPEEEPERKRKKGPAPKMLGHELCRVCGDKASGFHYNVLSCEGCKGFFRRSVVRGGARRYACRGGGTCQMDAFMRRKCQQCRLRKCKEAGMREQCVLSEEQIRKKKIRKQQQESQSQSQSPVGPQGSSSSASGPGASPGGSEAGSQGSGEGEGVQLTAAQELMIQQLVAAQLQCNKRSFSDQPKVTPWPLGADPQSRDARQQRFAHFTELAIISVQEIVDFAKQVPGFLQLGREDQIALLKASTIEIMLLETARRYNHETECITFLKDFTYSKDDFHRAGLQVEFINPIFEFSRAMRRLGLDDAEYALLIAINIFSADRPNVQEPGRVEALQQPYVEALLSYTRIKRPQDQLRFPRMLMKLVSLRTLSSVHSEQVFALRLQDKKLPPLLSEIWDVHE
hcDAF12 ag = hcDAF-12 agonism, confirmation assay; shares compounds with hcDAF-12 act; 3,400 compounds, 61% hits; activation, % at 6.8 µM; HEK293 hcDAF-12 lit1-tk-luc reporter, luminescence; % of Δ7-dafachronic acid response; AID 743032;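 active = mean activation across triplicate tests above the threshold derived from the earlier primary screen, cut at about 5.5% in these data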;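 also: 0% = DMSO only wells and 100% = 3 µM Δ7-dafachronic acid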
Starred values were filed as active, the others as inactive; . = no result shown. Compounds with a hit are over-represented: about 4.8% of the library has one in this group of screens.

SMILES | SMARCA2 act | DAX1 inh-1 | DAX1 inh-2 | ssDAF12 agonist | hcDAF-12 act | hgDAF-12 ag | LXR ag | hcDAF12 ag
O=C1c2ccccc2CC1Sc1nnc(-c2ccccn2)o1 (stereo not given) | 3 | -1 | 0 | 0 | 6.7* | 7 | 0 | 5
O=C(Nc1ccc2nccnc2c1)c1cnccn1 | 3 | 2 | 2 | -1 | 6.7* | 5 | 0 | 2
CCc1ccc(/C=C/C(=O)C2C(=O)c3ccccc3C2=O)cc1 | 0 | 0 | 3 | 1.0* | 8.8* | 7 | 0 | 5.9*
CC1(C)Nc2ccccc2C(=O)N1c1ccc(Br)cc1 | 6 | 9.2* | 3 | 3.0* | 6.8* | 13* | 1 | 5
COc1ccc(CNC(=O)C2CCN(S(C)(=O)=O)CC2)c(OC)c1 | 2 | -1 | 1 | -1 | 1 | 1 | . | .
CCOc1cc(/C=C2\N=C(C)OC2=O)cc(Br)c1OCC(=O)OC | 5 | 0 | 0 | 1 | 6.7* | -1 | 0 | 2
Oc1ccccc1-c1nc2c3ccccc3c3ccccc3c2[nH]1 | -1 | 2 | -1 | 0 | 7.5* | 4 | 0 | 5
Cc1ccccc1C(=O)NC(CC(C)C)C(=O)NCC(C)(C)N1CCOCC1 (stereo not given) | -2 | 1 | -2 | -1 | -1 | 3 | . | .
CC(C)C(=O)Nc1cccc(C(=O)Nc2nnc(C(C)C)s2)c1 | 5 | 0 | 2 | 0 | 2 | 7 | . | .
COc1ccc(-c2csc3ncn(-c4cccc(C)c4)c(=O)c23)cc1OC | -1 | 3 | 0 | -2 | 0 | 0 | . | .
Cn1c(=O)[nH]c2ncccc21 | 0 | 4 | 0 | -2 | 0 | 0 | . | .
CCCS(=O)(=O)NC(=O)C1(C)CCCN(C(=O)c2cccc(OC(F)(F)F)c2)C1 (stereo not given) | -7 | . | 0 | -1 | -2 | 0 | . | .
Cc1cc(=O)oc2cc(NC(=O)c3ccccc3C(=O)O)ccc12 | 3 | 0 | 0 | -1 | -2 | 3 | . | .
COc1cc(/C=N/Nc2ccc3ccccc3c2)ccc1OC(=O)c1ccco1 | 3 | 1 | 0 | 0 | 6.8* | 5 | 0 | 7.5*
COC(=O)c1sc(NC(=O)COc2ccccc2OC)nc1C | 1 | 0 | 0 | -2 | 0 | 0 | . | .
O=C(CCC(C(=O)c1ccccc1)c1ccccc1)c1ccccc1 (stereo not given) | 1 | 0 | 0 | -1 | 0 | 0 | . | .
Cn1cc(C(=O)Nc2ccccn2)c(=O)c2ccccc21 | 4 | 3 | 0 | 1.7* | 7.0* | 5 | 1 | 12*
Cc1cccc(OCC(=O)Nc2ccc3c(c2)OCO3)c1C | -4 | 1 | 0 | -1 | -1 | 2 | . | .
O=C(NCc1ccc(Cl)cc1Cl)Nc1ccccc1 | 3 | 1 | 1 | -1 | 7.4* | 7 | 0 | 4
c1ccc(CSc2cc3ccccc3[nH]2)cc1 | 1 | 2 | 1 | 1 | 10* | 9 | 1 | 11*
COc1ccccc1C(=O)NNC(=O)c1ccccc1Br | 1 | 1 | 0 | 1 | 8.4* | 5 | 0 | 2
CCOc1ccc(NC(=S)NNc2ccnc3cc(Cl)ccc23)cc1 | 5 | 1 | 1 | -2 | 7.9* | 0 | -1 | -2
Cc1csc(NC(=O)c2ccc(OCC3CCCO3)cc2)n1 (stereo not given) | 1 | -1 | 4.3* | 0 | 6.7* | 13* | 1 | 4
Cc1ccc(-n2ncc(Cl)c2C(=O)NC2CC2)cc1 | 8 | 2 | 2 | 0 | 8.8* | 11* | 0 | 5.6*
NS(=O)(=O)c1ccc(NC(=O)c2ccc(Cl)c(S(=O)(=O)NCc3ccco3)c2)cc1 | -4 | 0 | -3 | -1 | -1 | 3 | . | .
SMILES | SMARCA2 act | DAX1 inh-1 | DAX1 inh-2 | ssDAF12 agonist | hcDAF-12 act | hgDAF-12 ag | LXR ag | hcDAF12 ag
CC(C)=NNc1nc(-c2ccccc2)cs1 | 2 | 2 | 0 | 0 | 7.2* | 5 | 0 | 2
Cc1cccc(CN2CCN(c3ccccn3)CC2)c1 | -4 | 2 | -1 | -1 | 1 | 0 | . | .
Nc1ccc2nc(-c3ccccc3)sc2c1 | 4 | -3 | 2 | 0 | 9.7* | 11* | 2 | 7.1*
CC(C)(C)c1ccc(S(=O)(=O)NCC(=O)Nc2ccc(-c3nc4ccccc4s3)cc2)cc1 | 1 | 2 | 1 | -1 | 0 | 4 | . | .
CC(C)NC(=O)C1(C)CCN1C(=O)c1ccc(F)c(Cl)c1 (stereo not given) | -2 | . | 0 | -1 | 0 | 1 | . | .
O=C(NC1CCCCCC1)c1ccc(OCC2CCCO2)cc1 (stereo not given) | 6 | 2 | 2 | 0 | 9.8* | 7 | 1 | 4
CCN1C(Nc2ccccc2)=NC[C@@H]1CC(C)C | 1 | 2 | 0 | -1 | -1 | 0 | . | .
Cc1cc(C)nc(SCC(=O)OCC(=O)Nc2nc3ccccc3s2)n1 | 6 | -1 | 0 | 0 | 8.5* | 4 | 0 | 6.5*
Cc1cc(F)ccc1C(O)c1ncc(-c2ccc(Oc3ccccc3)cc2)[nH]1 (stereo not given) | -4 | . | 0 | -2 | 2 | -4 | . | .
O=C/C(=C\Nc1ccccn1)c1nc2cc(Cl)ccc2o1 | 7 | 2 | 1 | 0.9* | 6.8* | 2 | 0 | 4
COc1ccccc1CNC(=O)C1CCC(CNS(=O)(=O)c2cccc3cccnc23)CC1 (stereo not given) | 0 | 0 | 0 | -1 | 1 | 2 | . | .
Cc1cn([C@H]2C[C@H](O)[C@@H](CNCC3=Cc4cc(O)ccc4OC3)O2)c(=O)[nH]c1=O | -3 | 1 | 0 | -1 | 0 | 0 | . | .
O=C(Nc1nc2ccccc2s1)C1=NN(c2ccccc2)C(=O)CC1 | 1 | 0 | 0 | -1 | 6.8* | 1 | 0 | 4
O=C(Nc1nc2ccccc2s1)c1cnccn1 | 4 | 1 | 4.0* | 1 | 7.5* | 13* | 1 | 6.6*
CCOC(=O)C1CCCN(CC(=O)Nc2cc(C)cc(C)c2)C1 (stereo not given) | -1 | 0 | 1 | -1 | 0 | 1 | . | .
O=C(C[n+]1cccc2ccccc21)c1ccc(Cl)cc1 | 0 | 0 | 0 | 0 | 3 | 4 | . | .
CC(=O)n1nc(-c2ccccc2)cc1-c1ccccc1 | 1 | 4.6* | 1 | 1.6* | 14* | 12* | 1 | 16*
COc1ccc(C(=O)Nc2ccc(N3CCN(C)CC3)cc2)cc1OC | 1 | 3 | 1 | -1 | 3 | 6 | . | .
